{"source": "PubChem BioAssay", "note": "Inconclusive results are not listed. Calls of active or inactive are those of the source. Unless noted, no cut-off is given here; in the data, nearly all actives have AC50 up to about 27 µM.", "data": [{"experiment": "growth inhibition of DIPG glioma cells, dose response, cell-based, JHH-DIPG-1, MIPE4.0, CellTiter-Glo, qHTS (AID 1347062);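 for AC50: cells exposed to compound for two days before readout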", "conditions": "JHH-DIPG-1 viability, CellTiter-Glo ATP luminescence", "values": [{"compound": "CC[C@H](NC(C)C)[C@H](O)c1ccc(O)c2[nH]c(=O)ccc12", "outcome": "inactive"}, {"compound": "COc1cccc(-c2cc(=O)c3ccccc3o2)c1N", "outcome": "inactive"}, {"compound": "COc1cc2nccc(Oc3ccc(NC(=O)Nc4ccc(F)cc4F)c(F)c3)c2cc1OC", "outcome": "inactive"}, {"compound": "O=Nc1c(-c2c(O)[nH]c3cc(Br)ccc23)[nH]c2ccccc12", "AC50": "20.9 µM (active)"}, {"compound": "O=c1[nH]nc(Sc2ncc([N+](=O)[O-])s2)n1-c1ccc2c(c1)OCCO2", "AC50": "5.26 µM (active)"}, {"compound": "N[C@H](CSC(c1ccccc1)(c1ccccc1)c1ccccc1)C(=O)O", "outcome": "inactive"}, {"compound": "CS(=O)c1ccc(-c2nc(-c3ccc(F)cc3)c(-c3ccncc3)[nH]2)cc1", "note": "(stereo unspecified)", "AC50": "15.2 µM (active)"}, {"compound": "O=c1cc(-c2cccc3c2Sc2ccccc2S3)oc(N2CCOCC2)c1", "outcome": "inactive"}, {"compound": "COc1nccc(-c2c(-c3ccc(F)cc3)ncn2C2CCC(O)CC2)n1", "note": "(stereo unspecified)", "outcome": "inactive"}, {"compound": "O=C(O)CCc1ccc(NCc2cccc(Oc3ccccc3)c2)cc1", "outcome": "inactive"}, {"compound": "Oc1ccc2ccccc2c1SSc1c(O)ccc2ccccc12", "AC50": "23.5 µM (active)"}, {"compound": "CC(Oc1ccc(O)cc1)(P(=O)(O)O)P(=O)(O)O", "outcome": "inactive"}, {"compound": "CN1C(=O)C(Cc2c[nH]c3ccccc23)NC1=S", "note": "(stereo unspecified)", "outcome": "inactive"}, {"compound": "COc1ccc([C@@H]2CNC(=O)C2)cc1OC1CCCC1", "outcome": "inactive"}, {"compound": "O=C1Nc2ccc(I)cc2/C1=C/c1cc(Br)c(O)c(Br)c1", "outcome": "inactive"}, {"compound": "O=C(O)C1CCCN(CCC=C(c2ccccc2)c2ccccc2)C1", "note": "(stereo unspecified)", "outcome": "inactive"}, {"compound": "CCOc1ccc(Nc2nc(-c3c(C)nc4ccccn34)cs2)cc1", "AC50": "16.6 µM (active)"}, {"compound": "Nc1ncnc2nc(-c3ccc(N4CCOCC4)nc3)cc(-c3cccc(Br)c3)c12", "outcome": "inactive"}, {"compound": "O=C1NC(=O)C(c2ccccc2[N+](=O)[O-])=C1Nc1ccc(O)c(Cl)c1", "outcome": "inactive"}, {"compound": "Fc1ccc(Cl)cc1-c1nc(Nc2ccncc2)c2nccnc2n1", "outcome": "inactive"}, {"compound": "Cc1cc(NC(=O)Nc2ccc(N(C)C)cc2)c2cc(F)cc(F)c2n1", "outcome": "inactive"}, {"compound": "Cc1ccc(/C=N/NC(=O)c2ccccc2Oc2ccccc2)o1", "outcome": "inactive"}, {"compound": "O=C(O)c1ccc2cc(-c3ccc(O)c(C45CC6CC(CC(C6)C4)C5)c3)ccc2c1", "AC50": "5.26 µM (active)"}, {"compound": "COc1cc(OC)c(NC(=O)Nc2cc(C)on2)cc1Cl", "outcome": "inactive"}, {"compound": "NC(=O)c1ccc2[nH]ccc2c1", "outcome": "inactive"}, {"compound": "Cc1[nH]c(/C=C2\\C(=O)Nc3ccccc32)c(C)c1CCC(=O)O", "AC50": "16.6 µM (active)"}, {"compound": "CCOC(=O)C1=C(N)Oc2ccc(Br)cc2C1C(C#N)C(=O)OCC", "note": "(stereo unspecified)", "AC50": "23.5 µM (active)"}, {"compound": "CCC(C)N(C)C(=O)c1cc2ccccc2c(-c2ccccc2Cl)n1", "note": "(stereo unspecified)", "outcome": "inactive"}, {"compound": "COC1CCC(C(=O)c2ccc3nc4c(cc3c2)CCCO4)CC1", "note": "(stereo unspecified)", "AC50": "20.9 µM (active)"}, {"compound": "O=C(O)c1ccc(-c2c[nH]c3ncc(-c4ccccc4)cc23)cc1C1CCCC1", "outcome": "inactive"}, {"compound": "CCCCC[C@H](O)/C=C/[C@H]1[C@H](O)CC(=O)[C@@H]1C/C=C\\CCCC(=O)O", "outcome": "inactive"}, {"compound": "N#Cc1c(O)c2c(-c3ccc(-c4ccccc4O)cc3)csc2[nH]c1=O", "outcome": "inactive"}, {"compound": "O=c1[nH]c(-c2ccc(C(F)(F)F)cc2)nc2c1CSCC2", "outcome": "inactive"}]}, {"experiment": "growth inhibition of DIPG glioma cells, dose response, cell-based, SU-DIPG-IV, MIPE4.0, CellTiter-Glo, qHTS (AID 1347063; cut-off not given, nearly all actives have AC50 up to about 30 µM;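 note: compound exposure lasted 48 hours before the viability readout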)", "conditions": "SU-DIPG-IV viability, CellTiter-Glo ATP luminescence", "values": [{"compound": "CC[C@H](NC(C)C)[C@H](O)c1ccc(O)c2[nH]c(=O)ccc12", "outcome": "inactive"}, {"compound": "O=Nc1c(-c2c(O)[nH]c3cc(Br)ccc23)[nH]c2ccccc12", "AC50": "3.32 µM (active)"}, {"compound": "CS(=O)c1ccc(-c2nc(-c3ccc(F)cc3)c(-c3ccncc3)[nH]2)cc1", "note": "(stereo unspecified)", "AC50": "48.1 µM (active)"}, {"compound": "COc1nccc(-c2c(-c3ccc(F)cc3)ncn2C2CCC(O)CC2)n1", "note": "(stereo unspecified)", "outcome": "inactive"}, {"compound": "CCc1c2c(nc3ccc(O)cc13)-c1cc3c(c(=O)n1C2)COC(=O)[C@]3(O)CC", "AC50": "0.0296 µM (active)"}, {"compound": "O=C(O)CCc1ccc(NCc2cccc(Oc3ccccc3)c2)cc1", "outcome": "inactive"}, {"compound": "Oc1ccc2ccccc2c1SSc1c(O)ccc2ccccc12", "AC50": "18.7 µM (active)"}, {"compound": "CC(Oc1ccc(O)cc1)(P(=O)(O)O)P(=O)(O)O", "outcome": "inactive"}, {"compound": "CCN(CC)CCCC(C)Nc1nc(C)cc(Nc2ccc3nc(C)cc(N)c3c2)n1", "note": "(stereo unspecified)", "outcome": "inactive"}, {"compound": "O=C(O)C1CCCN(CCC=C(c2ccccc2)c2ccccc2)C1", "note": "(stereo unspecified)", "outcome": "inactive"}, {"compound": "O=C1NC(=O)C(c2ccccc2[N+](=O)[O-])=C1Nc1ccc(O)c(Cl)c1", "outcome": "inactive"}, {"compound": "Fc1ccc(Cl)cc1-c1nc(Nc2ccncc2)c2nccnc2n1", "outcome": "inactive"}, {"compound": "O=C(O)c1ccc2cc(-c3ccc(O)c(C45CC6CC(CC(C6)C4)C5)c3)ccc2c1", "AC50": "0.332 µM (active)"}, {"compound": "COc1cc(OC)c(NC(=O)Nc2cc(C)on2)cc1Cl", "outcome": "inactive"}, {"compound": "COC1CCC(C(=O)c2ccc3nc4c(cc3c2)CCCO4)CC1", "note": "(stereo unspecified)", "AC50": "9.35 µM (active)"}, {"compound": "O=C(O)c1ccc(-c2c[nH]c3ncc(-c4ccccc4)cc23)cc1C1CCCC1", "AC50": "0.372 µM (active)"}, {"compound": "CCCCC[C@H](O)/C=C/[C@H]1[C@H](O)CC(=O)[C@@H]1C/C=C\\CCCC(=O)O", "outcome": "inactive"}, {"compound": "N#Cc1c(O)c2c(-c3ccc(-c4ccccc4O)cc3)csc2[nH]c1=O", "outcome": "inactive"}]}]}
